Test results published in ChEMBL document CHEMBL3988442, “University of Dundee, Small-Polar-MMV Screening Library” (2021).
For some of these results: Potency and affinity values are given separately.

How the values were obtained:
Set-up in all cases: scale not given: direction of the effect not stated beside the values
[1] = biological target: Protein translocase subunit SecA (Escherichia coli (strain K12)) (UniProt P10408); experiment: Assay to Identify E. coli SecA ATPase Inhibitors; assay type: functional; conditions: 30 µM
[2] = biological target: T1, Ubiquitin-activating enzyme e1, putative (Leishmania donovani (strain BPK282A1)) (UniProt E9BSI1); experiment: Leishmania donovani Ubiquitin Activating Enzyme (LdE1); assay type: functional; conditions: 30 µM
T1 sequence (whole entry): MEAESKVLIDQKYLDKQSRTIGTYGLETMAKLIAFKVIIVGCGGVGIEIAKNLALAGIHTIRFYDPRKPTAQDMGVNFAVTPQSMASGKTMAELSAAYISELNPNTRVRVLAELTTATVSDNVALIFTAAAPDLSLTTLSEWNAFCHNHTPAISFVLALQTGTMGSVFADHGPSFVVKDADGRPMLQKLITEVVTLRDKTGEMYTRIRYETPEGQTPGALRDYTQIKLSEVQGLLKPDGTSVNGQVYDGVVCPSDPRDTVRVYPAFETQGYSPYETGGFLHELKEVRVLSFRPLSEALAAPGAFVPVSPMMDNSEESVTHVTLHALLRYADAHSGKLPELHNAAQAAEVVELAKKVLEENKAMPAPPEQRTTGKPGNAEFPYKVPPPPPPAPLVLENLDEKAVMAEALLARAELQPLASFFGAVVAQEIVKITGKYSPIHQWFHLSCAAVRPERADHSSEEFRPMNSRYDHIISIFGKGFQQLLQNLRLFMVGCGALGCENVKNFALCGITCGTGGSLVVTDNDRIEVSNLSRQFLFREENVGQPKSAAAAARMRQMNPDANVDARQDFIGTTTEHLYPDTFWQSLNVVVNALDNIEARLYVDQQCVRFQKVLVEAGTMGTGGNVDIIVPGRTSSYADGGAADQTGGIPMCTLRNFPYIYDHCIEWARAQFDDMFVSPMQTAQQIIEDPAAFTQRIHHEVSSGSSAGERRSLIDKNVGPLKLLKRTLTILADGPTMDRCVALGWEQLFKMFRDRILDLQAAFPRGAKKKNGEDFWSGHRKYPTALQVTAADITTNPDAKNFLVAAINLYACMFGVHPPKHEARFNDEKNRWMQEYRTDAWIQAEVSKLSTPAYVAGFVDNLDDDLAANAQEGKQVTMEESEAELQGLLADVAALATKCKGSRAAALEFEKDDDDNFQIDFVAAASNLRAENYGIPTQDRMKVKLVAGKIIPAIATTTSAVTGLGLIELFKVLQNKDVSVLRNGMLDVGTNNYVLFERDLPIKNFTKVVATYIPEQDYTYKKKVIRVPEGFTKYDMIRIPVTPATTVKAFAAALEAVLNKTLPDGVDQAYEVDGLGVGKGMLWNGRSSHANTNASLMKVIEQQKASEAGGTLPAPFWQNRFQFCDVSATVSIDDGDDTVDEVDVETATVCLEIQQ

[3] = biological target: AMP-activated protein kinase, AMPK (Homo sapiens) (UniProt P54646+O43741+P54619+Q9UGJ0+Q9Y478+Q13131+Q9UGI9); experiment: AMP-dependent Kinase enzyme assay. An in vitro enzyme assay that detects ADP turnover that is directly proportional to AMPK activity. This uses naive AMPK that is activated during the assay with MK-8722; assay type: functional; conditions: 30 µM
[4] = biological target: Sialic acid-binding Ig-like lectin 9 (Homo sapiens) (UniProt Q9Y336); experiment: Hs-Siglec9 ALPHAscreen SOP 20170721; conditions: 10 µM
[5] = test system: Trypanosoma cruzi; experiment: Trypanosoma cruzi phosphomannomutase and mannose-1-phosphate guanylyltransferase assay; assay type: functional; conditions: 10 µM
[6] = biological target: T2, Arginase-2, mitochondrial (Homo sapiens) (UniProt P78540); experiment: in vitro enzyme assay to detect the production of urea directly proportional to the activity of Arginase II; assay type: functional; conditions: 33.3 µM; further: in the data most compounds retested in dose-response had high values
T2 sequence (whole entry): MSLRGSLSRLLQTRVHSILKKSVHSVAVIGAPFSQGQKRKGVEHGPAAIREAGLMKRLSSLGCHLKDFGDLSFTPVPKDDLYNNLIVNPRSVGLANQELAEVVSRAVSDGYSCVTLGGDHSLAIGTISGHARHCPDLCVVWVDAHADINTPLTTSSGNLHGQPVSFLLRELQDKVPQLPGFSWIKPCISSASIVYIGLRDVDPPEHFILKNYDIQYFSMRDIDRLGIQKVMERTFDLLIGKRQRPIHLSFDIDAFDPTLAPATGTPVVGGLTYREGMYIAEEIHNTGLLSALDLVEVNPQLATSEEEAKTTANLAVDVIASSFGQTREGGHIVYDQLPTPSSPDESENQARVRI

[7] = biological target: T3, Proteasome subunit beta (Trypanosoma cruzi) (UniProt O96673); experiment: Trypanosoma cruzi proteasome chymotrypsin-like activity (TcProtChymo) assay.; further: in the data most compounds retested in dose-response had high values; assay type: functional; conditions: 9.37 µM
T3 sequence (whole entry): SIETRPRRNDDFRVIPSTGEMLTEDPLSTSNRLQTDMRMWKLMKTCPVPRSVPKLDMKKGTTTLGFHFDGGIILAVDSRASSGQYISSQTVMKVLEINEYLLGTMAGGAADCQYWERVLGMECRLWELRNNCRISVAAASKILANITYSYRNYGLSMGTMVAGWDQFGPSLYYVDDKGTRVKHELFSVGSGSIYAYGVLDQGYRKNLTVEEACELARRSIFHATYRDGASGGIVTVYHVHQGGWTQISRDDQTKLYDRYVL

[8] = organism: Homo sapiens; experiment: To identify inhibition of the IFN signalling (Jak-Stat) pathway via expression of an eGFP reporter gene under the control of an IFN-stimulated response element (ISRE) containing MxA promoter.; assay type: functional; conditions: 30 µM
[9] = biological target: T4, Tyrosyl-tRNA synthetase, putative (Trypanosoma cruzi (strain CL Brener)) (UniProt Q4DSP6); experiment: Trypanosoma cruzi tyrosyl tRNA synthetase (TcYRS) _High Tyrosine SOP; assay type: functional; conditions: 30 µM; further: in the data most compounds retested in dose-response had high values
T4 sequence (whole entry): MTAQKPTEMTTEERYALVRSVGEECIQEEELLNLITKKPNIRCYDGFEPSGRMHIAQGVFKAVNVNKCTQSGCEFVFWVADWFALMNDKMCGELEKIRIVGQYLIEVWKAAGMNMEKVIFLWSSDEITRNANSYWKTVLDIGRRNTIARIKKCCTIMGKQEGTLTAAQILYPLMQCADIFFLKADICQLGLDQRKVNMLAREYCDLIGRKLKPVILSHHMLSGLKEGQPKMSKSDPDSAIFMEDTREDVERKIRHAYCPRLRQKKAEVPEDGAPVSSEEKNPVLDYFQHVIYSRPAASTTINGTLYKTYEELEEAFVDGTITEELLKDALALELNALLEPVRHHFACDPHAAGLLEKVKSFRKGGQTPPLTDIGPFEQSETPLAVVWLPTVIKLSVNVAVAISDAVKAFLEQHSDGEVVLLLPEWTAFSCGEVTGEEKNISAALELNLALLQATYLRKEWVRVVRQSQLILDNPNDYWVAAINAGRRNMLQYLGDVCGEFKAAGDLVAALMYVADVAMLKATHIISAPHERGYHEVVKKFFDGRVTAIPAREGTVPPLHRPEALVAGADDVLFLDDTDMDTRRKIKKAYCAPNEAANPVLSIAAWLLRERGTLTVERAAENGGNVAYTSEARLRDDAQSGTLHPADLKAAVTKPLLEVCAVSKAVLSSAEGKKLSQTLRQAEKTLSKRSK

[10] = biological target: T4, Tyrosyl-tRNA synthetase, putative (Trypanosoma cruzi (strain CL Brener)); experiment: Trypanosoma cruzi tyrosyl tRNA synthetase (TcYRS) SOP; assay type: functional; conditions: 30 µM
[11] = biological target: Chromo domain-containing protein 1 (Saccharomyces cerevisiae (strain ATCC 204508 / S288c) (Baker's yeast)) (UniProt P32657); experiment: ScCHD-1 Enzyme Inhibition Assay; assay type: functional; conditions: 30 µM; further: in the data most compounds retested in dose-response had high values
Chain of Chromo domain-containing protein 1 (Saccharomyces cerevisiae (strain ATCC 204508 / S288c) (Baker's yeast)) (P32657 whole entry, the tested form may be a part): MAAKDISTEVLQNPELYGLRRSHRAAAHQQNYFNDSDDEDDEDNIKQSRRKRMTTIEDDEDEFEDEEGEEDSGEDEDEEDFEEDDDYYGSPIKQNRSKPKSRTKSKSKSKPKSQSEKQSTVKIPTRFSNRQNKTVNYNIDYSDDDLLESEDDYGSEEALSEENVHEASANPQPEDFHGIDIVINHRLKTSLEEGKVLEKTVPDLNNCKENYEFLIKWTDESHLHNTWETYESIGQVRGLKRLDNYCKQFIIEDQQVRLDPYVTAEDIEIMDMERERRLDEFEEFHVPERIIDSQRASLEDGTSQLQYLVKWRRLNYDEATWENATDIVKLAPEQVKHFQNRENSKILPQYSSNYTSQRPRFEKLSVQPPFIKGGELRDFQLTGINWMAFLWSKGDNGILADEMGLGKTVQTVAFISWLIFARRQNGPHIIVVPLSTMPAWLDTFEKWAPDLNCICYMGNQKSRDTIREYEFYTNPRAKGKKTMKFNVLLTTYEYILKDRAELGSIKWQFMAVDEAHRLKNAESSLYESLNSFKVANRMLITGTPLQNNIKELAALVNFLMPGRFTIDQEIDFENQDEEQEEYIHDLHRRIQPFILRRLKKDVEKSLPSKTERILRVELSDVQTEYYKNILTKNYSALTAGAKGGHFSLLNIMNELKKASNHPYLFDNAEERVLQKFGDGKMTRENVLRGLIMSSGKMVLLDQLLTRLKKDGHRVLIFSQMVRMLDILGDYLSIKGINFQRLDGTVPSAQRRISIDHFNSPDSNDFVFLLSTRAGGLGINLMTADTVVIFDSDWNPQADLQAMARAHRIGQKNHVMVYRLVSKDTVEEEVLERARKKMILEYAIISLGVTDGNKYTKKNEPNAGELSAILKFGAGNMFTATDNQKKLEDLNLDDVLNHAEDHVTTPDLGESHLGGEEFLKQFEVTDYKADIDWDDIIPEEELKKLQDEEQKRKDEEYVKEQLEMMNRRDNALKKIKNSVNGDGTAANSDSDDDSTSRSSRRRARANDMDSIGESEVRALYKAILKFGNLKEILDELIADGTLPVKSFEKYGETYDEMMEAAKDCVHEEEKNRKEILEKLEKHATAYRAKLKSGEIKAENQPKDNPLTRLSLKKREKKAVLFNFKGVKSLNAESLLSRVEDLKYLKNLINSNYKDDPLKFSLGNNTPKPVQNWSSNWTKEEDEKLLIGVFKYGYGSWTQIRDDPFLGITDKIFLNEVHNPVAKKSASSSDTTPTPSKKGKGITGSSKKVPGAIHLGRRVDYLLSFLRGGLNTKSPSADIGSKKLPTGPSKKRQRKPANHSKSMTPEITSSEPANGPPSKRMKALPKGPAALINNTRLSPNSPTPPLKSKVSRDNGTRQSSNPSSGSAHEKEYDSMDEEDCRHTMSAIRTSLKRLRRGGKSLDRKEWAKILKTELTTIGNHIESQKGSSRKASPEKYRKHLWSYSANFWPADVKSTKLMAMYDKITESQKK

Chain of Sialic acid-binding Ig-like lectin 9 (Homo sapiens) (Q9Y336 whole entry): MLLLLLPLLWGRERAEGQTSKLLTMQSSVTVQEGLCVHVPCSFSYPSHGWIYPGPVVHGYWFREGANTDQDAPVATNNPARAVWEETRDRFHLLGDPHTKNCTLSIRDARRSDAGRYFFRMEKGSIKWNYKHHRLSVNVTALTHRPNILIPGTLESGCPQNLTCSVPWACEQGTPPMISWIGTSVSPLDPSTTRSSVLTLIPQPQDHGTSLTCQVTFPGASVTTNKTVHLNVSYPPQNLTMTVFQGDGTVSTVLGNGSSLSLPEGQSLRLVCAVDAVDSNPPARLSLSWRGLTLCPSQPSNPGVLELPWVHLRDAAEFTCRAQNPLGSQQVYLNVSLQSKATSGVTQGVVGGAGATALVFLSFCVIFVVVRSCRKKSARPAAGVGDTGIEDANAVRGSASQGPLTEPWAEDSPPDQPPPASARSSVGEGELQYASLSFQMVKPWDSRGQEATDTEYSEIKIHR
Chain of Protein translocase subunit SecA (Escherichia coli (strain K12)) (P10408 whole entry): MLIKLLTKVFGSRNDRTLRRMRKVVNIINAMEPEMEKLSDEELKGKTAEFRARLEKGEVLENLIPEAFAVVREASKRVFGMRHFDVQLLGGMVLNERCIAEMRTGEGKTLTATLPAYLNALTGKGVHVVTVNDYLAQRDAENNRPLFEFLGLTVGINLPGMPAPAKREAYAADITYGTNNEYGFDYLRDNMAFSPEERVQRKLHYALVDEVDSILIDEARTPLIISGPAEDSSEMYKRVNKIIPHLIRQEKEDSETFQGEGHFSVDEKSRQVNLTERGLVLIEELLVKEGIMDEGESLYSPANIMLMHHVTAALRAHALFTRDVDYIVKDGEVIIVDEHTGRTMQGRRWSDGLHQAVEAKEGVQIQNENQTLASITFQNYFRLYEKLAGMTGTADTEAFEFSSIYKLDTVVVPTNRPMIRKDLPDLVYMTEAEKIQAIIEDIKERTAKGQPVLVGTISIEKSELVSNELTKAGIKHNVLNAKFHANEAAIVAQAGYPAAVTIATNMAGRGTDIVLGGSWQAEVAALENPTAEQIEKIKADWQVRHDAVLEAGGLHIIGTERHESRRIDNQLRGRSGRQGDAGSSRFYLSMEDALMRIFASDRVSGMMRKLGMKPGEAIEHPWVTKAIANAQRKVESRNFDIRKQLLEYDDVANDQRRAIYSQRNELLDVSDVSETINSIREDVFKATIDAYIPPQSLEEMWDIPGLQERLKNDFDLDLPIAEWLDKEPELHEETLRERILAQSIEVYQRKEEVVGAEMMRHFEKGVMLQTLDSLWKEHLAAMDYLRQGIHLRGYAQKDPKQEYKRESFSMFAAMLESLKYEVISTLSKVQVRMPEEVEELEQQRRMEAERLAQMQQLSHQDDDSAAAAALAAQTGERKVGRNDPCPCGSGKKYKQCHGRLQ

SMILES | Percent Effect [1] [%] | Percent Effect [2] [%] | Percent Effect [3] [%] | Percent Effect [4] [%] | Percent Effect [5] [%] | Percent Effect [6] [%] | Percent Effect [7] [%] | Percent Effect [8] [%] | Percent Effect [9] [%] | Percent Effect [10] [%] | Percent Effect [11] [%]
CN(CCN1CCCCC1)C(=O)c1cc(CN2CCOCC2)on1 | -2.82 | 8.22 | -18.2 | -4.57 | 2.74 | 1.82 | 21.8 | -8.25 | 7.53 | 20 | -3.28
Cc1noc(C)c1-c1cccc(CC2CCN(C(=O)CCC(=O)O)C2)n1 (stereo not drawn) | -2.58 | 6.76 | 5.24 | 4.95 | 3.16 | 0.696 | 3.28 | -7.92 | 1.07 | 3.9 | -9.71
COCc1ccccc1C(=O)N1CCCC(n2nc(C)cc2C)C1 (stereo not drawn) | -3.82 | 5.06 | -3.09 | 3.7 | 4.06 | -6.08 | 4.67 | -9.14 | 4.43 | 3.8 | -4.28
Cc1cc(C[C@@H]2CCC[C@H]2NCc2cc(C)c(O)c(C)c2)on1 | 0.891 | 9.46 | 18.3 | -0.421 | -9.88 | -0.232 | 15.1 | 41.8 | 0 | 9.09 | -12.1
Cc1cc(C)cc(N(C)S(=O)(=O)c2cc(C(=O)O)cs2)c1 | -3.42 | 5.41 | -10.8 | 15.8 | 5.57 | -5.21 | 0 | 12.5 | -1.48 | 3.7 | -4.94
O=C(NCCCN1CCOCC1)c1cc(-c2ccco2)[nH]n1 | -3.38 | 8.22 | -11 | 10.3 | -0.794 | 2.4 | 11.2 | 0.231 | 11.5 | 28.4 | -2.57
COc1ccc(CN(Cc2cccnc2)CC2CCCO2)c(OC)c1 (stereo not drawn) | -1.69 | -2.67 | 11.4 | 2.14 | 6.69 | -1.63 | 7.67 | 3.47 | 2.13 | 6.41 | -2.64
Cn1c(Nc2cn[nH]c2)c(C#N)c(=O)n(C)c1=O | -7.22 | 5.41 | -1.11 | -6.81 | -8.31 | -1.74 | 14.3 | -8.26 | -3.23 | 1.24 | -4.94
